Source: PubChem
A selection: hits, their analogues and other compounds. The true share with any hit is near 3.1%.
Peg3 prom inh = reduces Peg3 promoter-driven luciferase expression in HeLa; HeLa PEG-Prom luciferase reporter, luminescence, overnight; inhibition, % at 20 µM; 360,000 compounds, 1.7% hits; AID 588405;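 active = inhibition of at least 50% at 20 µM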
PPC-1+TRAIL kill = PPC-1 cancer cell killing with TRAIL present | PPC-1 cells + TRAIL, ATPLite viability luminescence | cell killing (% activity), % at 4 µM or 5 µM | 220,000 compounds, 0.41% hits;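 active = cell killing above 50% in the first pass at 4 µM, then a duplicate retest at 5 µM averaging 50% or more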
CF NFkB block = cystic fibrosis NF-kB activation inhibition. KKLEB NF-kB-GFP reporter, PAF-induced, GFP fluorescence overnight. inhibition, % at 5 µM. 360,000 compounds, 0.86% hits;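 active = at least 50% inhibition at 5 µM, scaled per plate between neutral and stimulator controls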;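 note: PAF is a Pseudomonas aeruginosa culture filtrate used as stimulus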
TRAIL sens C8 = caspase-8 TRAIL sensitization | NB7+C8 cells + TRAIL, ATPlite viability luminescence | inhibition (viability loss, TRAIL sensitization), % at 10 µM | 360,000 compounds, 1% hits;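 active = compounds causing at least 50% loss of cell viability in the single-dose screen, relative to plate controls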
HIF-2a inh = blocks HIF-2a reporter activity. 786-0 RCC cells HIF-2a reporter, luciferase luminescence, overnight. inhibition, % at 18.8 µM. 360,000 compounds, 0.72% hits. AID 624352;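 active = inhibition of the luminescence signal of 40% or more relative to plate controls, in a single-dose primary screen at 18.75 µM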
KKLEB cytotox = CF airway cell cytotoxicity counter-screen; activity change (cytotoxicity), % at 5 µM; AID 602141; KKLEB CF airway cells viability, ATPlite luminescence, overnight; active compounds read low; cells stimulated with P. aeruginosa culture filtrate; 360,000 compounds, 0.36% hits;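 active = corrected activity change at or below -50% at 5 µM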
Each line names hits and unclear results; the compound was inactive in the other large screens; ! = a repeat was not active.

CCCc1nc(NCCO)c(C#N)c2c1CCCC2	none
CC(C)(c1ccccc1)c1ccc(OCCCN2CCNCC2)cc1	Peg3 prom inh 79
CC(C)CC(C(=O)NCC1CCCO1)N(C(=O)Cn1nnc(-c2ccc(F)cc2)n1)c1cccc(C(F)(F)F)c1 (stereo not drawn)	none
CC(C)(C)Nc1ncnc2c1cnn2-c1ccccc1	TRAIL sens C8 60
N#CC1=C(N)Oc2cc(O)c(C=Nc3ccccc3)cc2C1c1ccccc1 (stereo not drawn)	none
Cn1c(-c2cccc([N+](=O)[O-])c2)cnc1NCc1cccc(F)c1	none (no result: PPC-1+TRAIL kill)
CCOC(=O)C1=C(COC(=O)c2ccc(Br)c(S(=O)(=O)N3CCOCC3)c2)NC(=O)NC1C (stereo not drawn)	none (no result: PPC-1+TRAIL kill)
COc1cc(NC(=O)c2cccs2)c(C(=O)OCC(=O)c2cc(C)n(-c3ccc(F)cc3)c2C)cc1OC	none
NC(=S)N=Nc1c(O)n(CCCl)c2ccc(Br)cc12	none
COc1cc2cc(-c3ccc(OC)c(OC)c3C)nc(N)c2cc1OC	Peg3 prom inh 65 (no result: PPC-1+TRAIL kill)
COc1ccc(-c2csc(N3CCN(c4cc(C)nc5ccccc45)CC3)n2)cc1OC	Peg3 prom inh 99.8
Cc1cc(C)c(S(=O)(=O)Nc2ccc3c4c(cccc24)CC3)c(C)c1	CF NFkB block 57
CCOC(=O)C1CCN(c2ncnc3c2oc2ccccc23)CC1	none
Cc1ccc2c(c1)c1c3n2CCN(C(=O)CCl)C3CCC1 (stereo not drawn)	Peg3 prom inh 56 (no result: PPC-1+TRAIL kill)
CSc1ccccc1-c1nnc(-c2ccc(C)cc2)o1	TRAIL sens C8 61.7
O=C(O)c1ccccc1C(c1ccccc1)c1ccccc1O (stereo not drawn)	none (no result: PPC-1+TRAIL kill)
COc1ccccc1-c1nnc(-c2ccc(C)cc2)o1	TRAIL sens C8 53.1 (no result: PPC-1+TRAIL kill)
O=C(NC(=S)Nc1nc2c(s1)CCCC2)c1ccccc1	TRAIL sens C8 70.9, KKLEB cytotox -52.4
Cc1c(N=C2N=C(NC(=O)c3ccc(F)cc3)c3ccccc32)c(=O)n(-c2ccccc2)n1C	Peg3 prom inh 63
COc1ccccc1OCc1nc(C#N)c(NCCCn2ccnc2)o1	none
COc1ccc(CC(N)c2csc(NC(=O)NCCc3ccc(OC)c(OC)c3)n2)cc1 (stereo not drawn)	none (no result: PPC-1+TRAIL kill)
O=S(=O)(Nc1nc2ccccc2nc1Nc1cccc(S(=O)(=O)N2CCCCC2)c1)c1ccccc1	Peg3 prom inh 69, CF NFkB block 65, KKLEB cytotox -61
CS(=O)(=O)c1ccc(C(=O)OCc2nnc(-c3ccc(Cl)cc3)o2)cc1[N+](=O)[O-]	Peg3 prom inh 104
COC(=O)C1=C(C(=O)OC)[C@]2([C@@H]3CC=CCN[C@@H](Cc4ccccc4)C(=O)N3Cc3ccccc3)C=C[C@H]1O2	none (no result: PPC-1+TRAIL kill)
CCN(CC)CCc1nc(-c2ccccc2)no1	none (no result: PPC-1+TRAIL kill)
CCOC(=O)C(Cc1nc(OCc2ccccc2)cc(OCc2ccccc2)n1)=NO	Peg3 prom inh 55 (no result: PPC-1+TRAIL kill)
CCOC(=O)CSc1nc(C)cc(C)c1C#N	none
CCOC(=O)C1=C(COC(=O)CCOc2ccc(C)cc2)NC(=O)NC1C (stereo not drawn)	Peg3 prom inh 56 (no result: PPC-1+TRAIL kill)
COc1cc(CN2CCNC(=O)C2CC(=O)NC2CCC2)cc(OC)c1 (stereo not drawn)	none (no result: PPC-1+TRAIL kill)
O=C(Nc1cc2c(cc1Cl)-c1ccc([N+](=O)[O-])cc1C2=NO)C(F)(F)F	Peg3 prom inh 57.3 (no result: PPC-1+TRAIL kill)
COCc1cc(CN2CCCC(C(=O)Nc3ccc(-c4ccco4)cc3)C2)ccc1OC (stereo not drawn)	none (no result: PPC-1+TRAIL kill)
CCOC(=O)c1cccc(NC(=O)/C=C/c2ccc([N+](=O)[O-])cc2)c1	TRAIL sens C8 76
COc1cc(C2C3=C(COC3=O)OC(C)(C)Oc3cc4c(cc32)OCO4)cc(OC)c1OC (stereo not drawn)	CF NFkB block 64 (no result: PPC-1+TRAIL kill)
O=C(Nc1c(F)cccc1F)c1cnc(N2CCN(c3ccccn3)CC2)c2ccccc12	Peg3 prom inh 73
O=C(NCCN1CCOCC1)c1ccc(/C=C2\Sc3ccccc3N(Cc3ccccc3F)C2=O)cc1	Peg3 prom inh 59 (no result: PPC-1+TRAIL kill)
CN(C(=O)CN1C(=O)/C(=C/c2ccccc2F)SC1=S)C1CCS(=O)(=O)C1 (stereo not drawn)	none (no result: PPC-1+TRAIL kill)
COc1ccc(/C(N)=N/OC(=O)c2ccc(OC)c([N+](=O)[O-])c2)cc1OC	TRAIL sens C8 64
COc1ccc(C(=O)C(C)Sc2nnc(C3CC3)n2C2CC2)cc1 (stereo not drawn)	none (no result: PPC-1+TRAIL kill)
O=C(c1ccc2c(c1)OCCO2)C1CCN(S(=O)(=O)c2ccc(F)cc2)CC1	Peg3 prom inh 55
CC1(c2nnnn2-c2ccc3c(c2)OCCO3)CCC(=O)N1C1CCN(Cc2ccccc2)CC1 (stereo not drawn)	none (no result: Peg3 prom inh, PPC-1+TRAIL kill, CF NFkB block, KKLEB cytotox)
CSc1ccc(C2NC(=O)c3ccccc3N2)cc1 (stereo not drawn)	TRAIL sens C8 51 (no result: PPC-1+TRAIL kill)
CCC(C)NCCOc1ccc(C(C)(C)c2ccccc2)cc1 (stereo not drawn)	Peg3 prom inh 81
CCNC(=O)N(C)C[C@H]1N[C@@](CC)(C(=O)OC)[C@H]2C(=O)N(Cc3ccccc3)C(=O)[C@@H]12	none (no result: PPC-1+TRAIL kill)
Cc1cc(C)c2nc(NNC(=O)c3ccc(S(=O)(=O)N4CCc5ccccc5C4)cc3)sc2c1	Peg3 prom inh 75
Cc1ccc(/C=C/C(=O)Nc2ccccc2C(N)=O)cc1	PPC-1+TRAIL kill 84, TRAIL sens C8 84
CCC(=O)Nc1cccc(-c2ccc(N3CCN(C)CC3)nn2)c1	none (no result: PPC-1+TRAIL kill)
Cc1cc(/C=C2\SC(=S)N(C)C2=O)c(C)n1-c1ccc(O)cc1	Peg3 prom inh 62, HIF-2a inh 45
CCOC(=O)c1sc(NC(=O)CSc2nc3c(c(=O)n2-c2ccc(C)cc2)SCC3)c(C(=O)OCC)c1C	KKLEB cytotox -60
Cc1cccc(NC(=S)NC(=O)c2ccc(-c3ccccc3)cc2)n1	TRAIL sens C8 59 (no result: PPC-1+TRAIL kill)
Cc1ccc(S(=O)(=O)N2[C@H](c3cccc(Cl)c3)CC(=O)[C@@H]3CN(S(=O)(=O)c4ccccc4C)[C@H](c4ccc(Cl)cc4)C[C@@H]32)cc1	none (no result: PPC-1+TRAIL kill)
NS(=O)(=O)c1ccc(N=Nc2c[nH]c(=O)c(O)c2)cc1	HIF-2a inh 41
CCCNC(=O)C1(C)CCCN(C(=O)c2ccccc2F)C1 (stereo not drawn)	none (no result: PPC-1+TRAIL kill)
COc1ccccc1C(=O)OCc1c(-c2ccccc2)ncc2ccccc12	none (no result: PPC-1+TRAIL kill)
COc1ccc(C(=O)N2CCN(c3ccccc3Cl)CC2)cc1S(=O)(=O)NC1CC1	none (no result: PPC-1+TRAIL kill)
COc1cc(NS(=O)(=O)c2ccc(OC)c(OC)c2)cc(OC)c1	Peg3 prom inh 52
C(=C\c1ccccc1)/C=N/Nc1nc(N2CCCCC2)nc(N2CCCCC2)n1	Peg3 prom inh 51
